What all share (assay): DAPPL (digital affinity profiling via proximity ligation, sequencing); 10 mM Tris-HCl pH 7.5, 50 mM NaCl, 1 mM DTT, 4% glycerol, room temperature, 30 min; GST-TFs on glutathione beads, 16-mer random dsDNA library, 0.1% formaldehyde crosslink after washing; high values mean tight binding
The target in one assay is T1, FLI1 (Homo sapiens, UniProt Q01543 1-452).
T1 sequence: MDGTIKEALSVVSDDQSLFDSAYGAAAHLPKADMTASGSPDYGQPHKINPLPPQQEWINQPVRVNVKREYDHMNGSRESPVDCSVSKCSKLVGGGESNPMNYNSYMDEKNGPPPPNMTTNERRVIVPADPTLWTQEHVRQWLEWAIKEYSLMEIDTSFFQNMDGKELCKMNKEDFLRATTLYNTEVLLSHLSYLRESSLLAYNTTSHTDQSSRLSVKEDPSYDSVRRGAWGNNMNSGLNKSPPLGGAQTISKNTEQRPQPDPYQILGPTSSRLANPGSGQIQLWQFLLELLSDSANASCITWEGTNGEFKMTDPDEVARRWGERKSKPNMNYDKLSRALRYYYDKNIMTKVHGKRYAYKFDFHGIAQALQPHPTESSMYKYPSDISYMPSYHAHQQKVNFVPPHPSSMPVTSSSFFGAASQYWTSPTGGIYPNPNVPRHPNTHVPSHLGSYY
To be noted: protein: recombinant; tags: N-terminal GST; dsDNA, one strand shown. Summed up:
(§1)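 Binding signal is each hexamer's read frequency for a factor divided by its frequency in the tag-only sample. The factors were GST-fused human transcription factors from yeast, captured on glutathione beads, DNA-barcoded and pooled with that sample. Pools were incubated with 200 nmole of a random double-stranded 16-mer DNA library in Tris/NaCl/DTT/glycerol buffer at room temperature for 30 min, then washed, crosslinked with 0.1% formaldehyde, proximity-ligated with BsaI/T4 ligase (1 h, 37 °C), PCR-amplified and sequenced on an Illumina NextSeq500.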

The next assay addresses T2, ELK1 (Homo sapiens, UniProt P19419 1-428).
T2 sequence: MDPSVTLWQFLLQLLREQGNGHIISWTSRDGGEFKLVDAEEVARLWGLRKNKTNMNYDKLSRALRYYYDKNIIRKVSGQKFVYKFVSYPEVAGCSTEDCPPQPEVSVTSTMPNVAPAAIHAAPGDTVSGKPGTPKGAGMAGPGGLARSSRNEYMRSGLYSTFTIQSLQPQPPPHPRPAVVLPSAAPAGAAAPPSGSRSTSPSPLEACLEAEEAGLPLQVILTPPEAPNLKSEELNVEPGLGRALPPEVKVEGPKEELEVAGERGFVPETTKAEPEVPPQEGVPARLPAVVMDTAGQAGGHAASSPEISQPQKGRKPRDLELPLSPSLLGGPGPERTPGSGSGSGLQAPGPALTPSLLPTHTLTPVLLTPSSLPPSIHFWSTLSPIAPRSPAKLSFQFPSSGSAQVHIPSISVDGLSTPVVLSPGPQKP
To be noted: protein: recombinant; tags: N-terminal GST; dsDNA, one strand shown. The essentials:
as §1

For a further assay, the target named is T3, GABPA (Homo sapiens, UniProt Q06546 1-454).
T3 sequence: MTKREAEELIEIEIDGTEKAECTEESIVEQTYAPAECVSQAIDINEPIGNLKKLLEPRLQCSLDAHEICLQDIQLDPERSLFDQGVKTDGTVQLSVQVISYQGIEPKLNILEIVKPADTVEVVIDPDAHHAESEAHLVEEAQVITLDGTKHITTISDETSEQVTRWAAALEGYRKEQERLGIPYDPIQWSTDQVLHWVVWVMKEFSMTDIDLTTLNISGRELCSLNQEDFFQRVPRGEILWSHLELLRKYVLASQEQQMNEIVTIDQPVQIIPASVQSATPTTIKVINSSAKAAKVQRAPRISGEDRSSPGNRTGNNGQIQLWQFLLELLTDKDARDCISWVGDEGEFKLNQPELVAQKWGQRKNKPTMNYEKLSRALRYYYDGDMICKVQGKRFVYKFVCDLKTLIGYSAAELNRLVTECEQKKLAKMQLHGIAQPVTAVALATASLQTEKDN
To be noted: protein: recombinant; tags: N-terminal GST; dsDNA, one strand shown. The essentials:
as §1

The next assay has as its target T4, ERG (Homo sapiens, UniProt P11308 1-479).
T4 sequence: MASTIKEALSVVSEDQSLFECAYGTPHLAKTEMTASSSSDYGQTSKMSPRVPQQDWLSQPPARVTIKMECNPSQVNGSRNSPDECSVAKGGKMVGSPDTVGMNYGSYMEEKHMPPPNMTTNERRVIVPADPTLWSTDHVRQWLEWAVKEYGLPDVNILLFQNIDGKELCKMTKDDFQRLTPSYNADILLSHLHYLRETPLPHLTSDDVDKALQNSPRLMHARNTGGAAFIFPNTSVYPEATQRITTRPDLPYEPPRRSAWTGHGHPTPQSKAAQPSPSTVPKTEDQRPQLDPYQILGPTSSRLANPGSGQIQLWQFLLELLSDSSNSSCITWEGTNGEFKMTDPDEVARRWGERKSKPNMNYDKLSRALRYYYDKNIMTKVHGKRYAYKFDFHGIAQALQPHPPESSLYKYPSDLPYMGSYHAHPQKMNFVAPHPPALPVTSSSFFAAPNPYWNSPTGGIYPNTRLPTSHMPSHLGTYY
To be noted: protein: recombinant; tags: N-terminal GST; dsDNA, one strand shown. Summed up:
as §1

Another assay concerns the target ELF1 (Homo sapiens, UniProt P32519 1-619). To be noted: protein: recombinant; tags: N-terminal GST; dsDNA, one strand shown. Summed up: as §1
In a further assay the target is T5, EHF (Homo sapiens, UniProt Q9NZC4 1-300).
T5 sequence: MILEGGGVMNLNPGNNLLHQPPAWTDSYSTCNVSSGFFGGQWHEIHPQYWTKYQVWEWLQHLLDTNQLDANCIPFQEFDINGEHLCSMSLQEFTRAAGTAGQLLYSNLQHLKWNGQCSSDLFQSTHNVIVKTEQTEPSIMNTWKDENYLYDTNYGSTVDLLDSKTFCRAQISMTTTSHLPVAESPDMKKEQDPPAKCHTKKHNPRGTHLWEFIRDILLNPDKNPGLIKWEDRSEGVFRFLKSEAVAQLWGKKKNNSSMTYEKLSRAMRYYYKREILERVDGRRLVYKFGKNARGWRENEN
To be noted: protein: recombinant; tags: N-terminal GST; dsDNA, one strand shown. Summed up: as §1

A further assay deals with SPI1 (Homo sapiens, UniProt P17947 1-270). Particulars: protein: recombinant; tags: N-terminal GST; dsDNA, one strand shown. Summed up:
as §1

For another assay, the target named is SPIB (Homo sapiens, UniProt Q01892 1-262). Particulars: protein: recombinant; tags: N-terminal GST; dsDNA, one strand shown. The essentials: as §1
For a further assay, the target named is T6, ELK3 (Homo sapiens, UniProt P41970 1-407).
T6 sequence: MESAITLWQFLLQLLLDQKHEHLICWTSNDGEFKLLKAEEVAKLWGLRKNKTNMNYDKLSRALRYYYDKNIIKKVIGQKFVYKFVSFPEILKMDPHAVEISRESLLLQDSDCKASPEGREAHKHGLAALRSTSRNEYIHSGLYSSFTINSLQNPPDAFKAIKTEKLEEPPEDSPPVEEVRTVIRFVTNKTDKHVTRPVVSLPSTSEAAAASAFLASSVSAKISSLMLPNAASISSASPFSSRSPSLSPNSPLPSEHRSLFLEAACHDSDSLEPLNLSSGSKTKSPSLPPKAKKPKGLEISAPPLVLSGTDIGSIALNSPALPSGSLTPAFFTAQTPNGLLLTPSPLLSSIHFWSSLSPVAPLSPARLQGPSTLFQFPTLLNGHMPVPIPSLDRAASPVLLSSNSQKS
Particulars: protein: recombinant; tags: N-terminal GST; dsDNA, one strand shown. The essentials: as §1

Another assay has as its target T7, FEV (Homo sapiens, UniProt Q99581 1-238).
T7 sequence: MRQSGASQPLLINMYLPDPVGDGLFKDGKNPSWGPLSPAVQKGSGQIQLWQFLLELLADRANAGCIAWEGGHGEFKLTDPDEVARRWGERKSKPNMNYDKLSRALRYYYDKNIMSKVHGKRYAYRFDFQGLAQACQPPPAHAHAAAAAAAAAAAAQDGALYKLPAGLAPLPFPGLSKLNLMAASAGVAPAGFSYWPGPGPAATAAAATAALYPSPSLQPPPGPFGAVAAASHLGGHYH
Particulars: protein: recombinant; tags: N-terminal GST; dsDNA, one strand shown. The essentials:
as §1

Another assay concerns the target ETV5 (Homo sapiens, UniProt P41161 1-510). To be noted: protein: recombinant; tags: N-terminal GST; dsDNA, one strand shown. Summed up: as §1
For the next assay, the target named is HSF1 (Homo sapiens, UniProt Q00613 1-529). Particulars: protein: recombinant; tags: N-terminal GST; chain copies: 3; dsDNA, one strand shown. The essentials: as §1
The next assay concerns the target T8, SPIC (Homo sapiens, UniProt Q8N5J4 1-248).
T8 sequence: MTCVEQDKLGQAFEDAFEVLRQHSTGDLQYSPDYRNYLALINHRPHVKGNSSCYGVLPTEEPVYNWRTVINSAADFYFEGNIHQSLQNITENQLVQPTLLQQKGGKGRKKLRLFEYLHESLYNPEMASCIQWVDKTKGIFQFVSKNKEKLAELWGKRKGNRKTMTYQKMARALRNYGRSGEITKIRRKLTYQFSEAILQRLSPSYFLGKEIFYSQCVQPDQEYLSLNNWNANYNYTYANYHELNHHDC
To be noted: protein: recombinant; tags: N-terminal GST; dsDNA, one strand shown. Summed up:
as §1

In another assay the target is ELF4 (Homo sapiens, UniProt Q99607 1-663). Particulars: protein: recombinant; tags: N-terminal GST; dsDNA, one strand shown. The essentials:
as §1

A further assay has as its target T9, ELK4 (Homo sapiens, UniProt P28324-2 1-405).
T9 sequence: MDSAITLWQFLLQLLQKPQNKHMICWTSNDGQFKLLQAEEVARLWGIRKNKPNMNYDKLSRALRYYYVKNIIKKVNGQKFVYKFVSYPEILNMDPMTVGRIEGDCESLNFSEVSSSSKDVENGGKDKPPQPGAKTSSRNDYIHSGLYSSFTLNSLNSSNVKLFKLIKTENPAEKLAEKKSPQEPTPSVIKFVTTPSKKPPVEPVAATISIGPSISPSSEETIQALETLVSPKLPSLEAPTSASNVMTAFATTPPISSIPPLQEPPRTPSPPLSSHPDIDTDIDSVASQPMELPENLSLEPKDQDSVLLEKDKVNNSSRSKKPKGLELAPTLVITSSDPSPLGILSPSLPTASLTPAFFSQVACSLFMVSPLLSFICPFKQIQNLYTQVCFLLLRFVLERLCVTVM
To be noted: protein: recombinant; tags: N-terminal GST; dsDNA, one strand shown. The essentials: as §1

The next assay deals with T10, ETV2 (Homo sapiens, UniProt O00321 1-342).
T10 sequence: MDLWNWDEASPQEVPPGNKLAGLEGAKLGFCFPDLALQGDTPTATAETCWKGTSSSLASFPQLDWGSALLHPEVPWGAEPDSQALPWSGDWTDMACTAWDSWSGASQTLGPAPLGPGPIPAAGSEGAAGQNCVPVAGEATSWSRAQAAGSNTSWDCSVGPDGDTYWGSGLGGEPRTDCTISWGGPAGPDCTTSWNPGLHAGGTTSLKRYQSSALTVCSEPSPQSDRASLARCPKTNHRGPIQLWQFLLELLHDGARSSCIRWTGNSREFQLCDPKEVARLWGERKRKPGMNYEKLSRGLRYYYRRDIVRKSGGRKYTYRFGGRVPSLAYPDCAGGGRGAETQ
Particulars: protein: recombinant; tags: N-terminal GST; dsDNA, one strand shown. The essentials: as §1

For the next assay, the target named is T11, ELF3 (Homo sapiens, UniProt P78545 1-371).
T11 sequence: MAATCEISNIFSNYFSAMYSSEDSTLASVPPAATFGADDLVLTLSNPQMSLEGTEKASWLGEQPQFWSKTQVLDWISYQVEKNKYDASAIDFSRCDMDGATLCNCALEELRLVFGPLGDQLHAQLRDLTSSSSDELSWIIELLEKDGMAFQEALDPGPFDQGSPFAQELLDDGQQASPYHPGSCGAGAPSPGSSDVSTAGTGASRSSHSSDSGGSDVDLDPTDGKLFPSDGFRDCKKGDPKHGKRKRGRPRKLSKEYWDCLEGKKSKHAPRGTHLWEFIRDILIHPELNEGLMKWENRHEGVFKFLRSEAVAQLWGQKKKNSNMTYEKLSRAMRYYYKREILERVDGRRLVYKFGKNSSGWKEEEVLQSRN
To be noted: protein: recombinant; tags: N-terminal GST; dsDNA, one strand shown. The essentials:
as §1

The next assay addresses CRX (Homo sapiens, UniProt O43186 1-299). Particulars: protein: recombinant; tags: N-terminal GST; dsDNA, one strand shown. The essentials:
as §1

The next assay addresses ETV1 (Homo sapiens, UniProt P50549 1-477). To be noted: protein: recombinant; tags: N-terminal GST; dsDNA, one strand shown. The essentials:
as §1

Chain of ELF1 (P32519 whole entry): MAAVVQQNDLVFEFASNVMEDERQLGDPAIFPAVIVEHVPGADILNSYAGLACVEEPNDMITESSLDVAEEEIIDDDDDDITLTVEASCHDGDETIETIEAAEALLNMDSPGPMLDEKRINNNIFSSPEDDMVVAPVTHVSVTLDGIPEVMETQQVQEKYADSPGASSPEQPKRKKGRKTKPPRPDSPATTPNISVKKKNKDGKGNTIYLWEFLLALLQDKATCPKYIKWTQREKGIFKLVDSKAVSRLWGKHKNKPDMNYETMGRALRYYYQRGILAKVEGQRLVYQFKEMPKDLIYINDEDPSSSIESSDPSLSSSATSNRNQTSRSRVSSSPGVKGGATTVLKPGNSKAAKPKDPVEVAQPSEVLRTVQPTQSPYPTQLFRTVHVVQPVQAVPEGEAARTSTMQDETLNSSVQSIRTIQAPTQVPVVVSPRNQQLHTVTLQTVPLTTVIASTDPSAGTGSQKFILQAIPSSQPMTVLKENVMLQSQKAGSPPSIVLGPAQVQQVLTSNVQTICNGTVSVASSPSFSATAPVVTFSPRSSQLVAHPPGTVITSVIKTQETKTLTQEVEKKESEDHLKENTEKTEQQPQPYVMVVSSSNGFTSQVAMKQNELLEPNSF
Chain of HSF1 (Q00613 whole entry): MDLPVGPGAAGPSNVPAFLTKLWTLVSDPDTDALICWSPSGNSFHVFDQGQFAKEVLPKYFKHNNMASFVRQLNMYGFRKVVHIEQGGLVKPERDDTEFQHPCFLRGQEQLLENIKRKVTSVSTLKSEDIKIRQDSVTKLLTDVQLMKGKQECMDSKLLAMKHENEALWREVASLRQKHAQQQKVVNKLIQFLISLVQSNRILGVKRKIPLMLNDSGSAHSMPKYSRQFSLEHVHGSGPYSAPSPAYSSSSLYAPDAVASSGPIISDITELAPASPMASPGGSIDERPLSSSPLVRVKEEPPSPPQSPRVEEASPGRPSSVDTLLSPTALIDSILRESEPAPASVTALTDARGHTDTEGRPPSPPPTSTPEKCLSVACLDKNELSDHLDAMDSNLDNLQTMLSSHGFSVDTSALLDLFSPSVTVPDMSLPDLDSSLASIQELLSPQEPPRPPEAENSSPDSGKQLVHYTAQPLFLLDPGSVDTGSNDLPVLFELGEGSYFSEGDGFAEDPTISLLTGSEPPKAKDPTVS
Chain of SPIB (Q01892 whole entry): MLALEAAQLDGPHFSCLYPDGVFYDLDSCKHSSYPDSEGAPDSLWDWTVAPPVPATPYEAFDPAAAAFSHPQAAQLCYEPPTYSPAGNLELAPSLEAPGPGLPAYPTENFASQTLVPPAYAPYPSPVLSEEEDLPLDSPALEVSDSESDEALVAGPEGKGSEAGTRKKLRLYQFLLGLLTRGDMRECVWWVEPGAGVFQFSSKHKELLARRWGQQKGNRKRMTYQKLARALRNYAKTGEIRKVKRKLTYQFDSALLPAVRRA
Chain of ETV1 (P50549 whole entry): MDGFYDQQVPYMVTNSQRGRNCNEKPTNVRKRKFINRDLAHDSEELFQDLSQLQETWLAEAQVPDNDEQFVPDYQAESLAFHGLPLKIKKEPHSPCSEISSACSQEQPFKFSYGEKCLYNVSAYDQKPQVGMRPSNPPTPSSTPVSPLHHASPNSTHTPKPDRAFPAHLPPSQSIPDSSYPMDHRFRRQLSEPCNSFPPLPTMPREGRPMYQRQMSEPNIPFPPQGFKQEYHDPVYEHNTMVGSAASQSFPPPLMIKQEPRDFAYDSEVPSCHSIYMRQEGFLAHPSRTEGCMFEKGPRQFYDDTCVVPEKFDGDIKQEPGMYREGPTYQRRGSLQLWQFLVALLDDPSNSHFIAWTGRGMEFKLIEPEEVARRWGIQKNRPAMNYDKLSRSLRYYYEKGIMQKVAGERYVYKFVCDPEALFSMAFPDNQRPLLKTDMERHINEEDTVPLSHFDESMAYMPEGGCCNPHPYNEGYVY
Chain of CRX (O43186 whole entry): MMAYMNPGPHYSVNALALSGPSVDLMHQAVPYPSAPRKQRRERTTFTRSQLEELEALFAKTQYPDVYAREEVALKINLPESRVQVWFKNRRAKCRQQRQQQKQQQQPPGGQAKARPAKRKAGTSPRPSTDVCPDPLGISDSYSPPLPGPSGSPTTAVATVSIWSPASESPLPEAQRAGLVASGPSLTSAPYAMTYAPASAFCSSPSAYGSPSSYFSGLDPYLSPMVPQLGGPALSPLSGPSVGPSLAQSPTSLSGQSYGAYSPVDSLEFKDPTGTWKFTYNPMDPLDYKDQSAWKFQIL
Chain of ELF4 (Q99607 whole entry): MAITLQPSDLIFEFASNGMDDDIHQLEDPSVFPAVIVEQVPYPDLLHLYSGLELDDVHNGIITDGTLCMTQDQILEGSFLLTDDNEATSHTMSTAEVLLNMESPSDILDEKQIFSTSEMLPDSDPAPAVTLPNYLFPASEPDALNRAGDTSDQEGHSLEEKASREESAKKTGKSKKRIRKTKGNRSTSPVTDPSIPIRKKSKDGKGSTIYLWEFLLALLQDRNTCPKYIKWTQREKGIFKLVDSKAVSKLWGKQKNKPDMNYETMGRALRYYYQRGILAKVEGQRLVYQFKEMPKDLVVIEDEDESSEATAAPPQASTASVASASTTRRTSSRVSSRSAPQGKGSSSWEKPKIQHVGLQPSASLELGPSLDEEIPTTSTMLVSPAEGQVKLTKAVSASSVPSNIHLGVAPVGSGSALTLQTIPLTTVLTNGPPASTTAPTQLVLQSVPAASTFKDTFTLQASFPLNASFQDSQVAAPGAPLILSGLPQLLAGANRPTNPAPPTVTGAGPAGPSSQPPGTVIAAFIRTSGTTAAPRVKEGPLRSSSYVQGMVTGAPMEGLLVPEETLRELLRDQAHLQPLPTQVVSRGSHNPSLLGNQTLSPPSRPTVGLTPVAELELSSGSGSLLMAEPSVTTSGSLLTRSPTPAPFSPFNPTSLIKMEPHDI
Chain of ETV5 (P41161 whole entry): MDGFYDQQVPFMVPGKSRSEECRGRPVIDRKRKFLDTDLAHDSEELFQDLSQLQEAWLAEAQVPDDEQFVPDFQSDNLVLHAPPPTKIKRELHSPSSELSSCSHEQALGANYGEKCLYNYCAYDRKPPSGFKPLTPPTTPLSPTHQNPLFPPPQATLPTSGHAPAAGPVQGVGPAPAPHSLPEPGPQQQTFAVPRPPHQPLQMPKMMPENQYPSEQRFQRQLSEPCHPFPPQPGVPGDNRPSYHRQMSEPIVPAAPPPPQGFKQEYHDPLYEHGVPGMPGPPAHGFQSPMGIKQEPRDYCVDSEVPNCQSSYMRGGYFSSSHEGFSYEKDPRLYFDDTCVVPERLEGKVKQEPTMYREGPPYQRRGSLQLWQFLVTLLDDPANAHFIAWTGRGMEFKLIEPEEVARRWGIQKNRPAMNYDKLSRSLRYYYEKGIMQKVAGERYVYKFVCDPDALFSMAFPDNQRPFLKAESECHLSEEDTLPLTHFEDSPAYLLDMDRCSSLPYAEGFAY

In the case of TTGCTG, the binding signal with FLI1 was 1.25 fold enrichment (6-mer frequency, TF over GST control); in the assay with ELK1 it was 1.13 fold enrichment (6-mer frequency, TF over GST control); with GABPA, 1.21 fold enrichment (6-mer frequency, TF over GST control); with ERG, 1.13 fold enrichment (6-mer frequency, TF over GST control); in the assay with ELF1 it was 1.29 fold enrichment (6-mer frequency, TF over GST control); with EHF, 1.25 fold enrichment (6-mer frequency, TF over GST control). Moreover, the binding signal is 1.18 fold enrichment (6-mer frequency, TF over GST control) in the assay with SPI1; 1.28 fold enrichment (6-mer frequency, TF over GST control) with SPIB; 1.33 fold enrichment (6-mer frequency, TF over GST control) in the assay with ELK3; 1.13 fold enrichment (6-mer frequency, TF over GST control) in the assay with FEV; 1.09 fold enrichment (6-mer frequency, TF over GST control) with ETV5; 1.23 fold enrichment (6-mer frequency, TF over GST control) in the assay with HSF1. In addition, the binding signal with SPIC was 1.02 fold enrichment (6-mer frequency, TF over GST control); with ELF4, 1.35 fold enrichment (6-mer frequency, TF over GST control); with ELK4 it was 1.34 fold enrichment (6-mer frequency, TF over GST control); in the assay with ETV2 it was 1.42 fold enrichment (6-mer frequency, TF over GST control); with ELF3 it was 1.33 fold enrichment (6-mer frequency, TF over GST control); in the assay with CRX, 1.26 fold enrichment (6-mer frequency, TF over GST control). The binding signal in the assay with ETV1 was 1.39 fold enrichment (6-mer frequency, TF over GST control).
